Data on six molecules can be found in PubChem BioAssay.

Activity calls are given as the source filed them.

The test system of assay [1] is Human papillomavirus type 1a protein E7 (residues 44-93). Nature of the assay: small molecules binding HPV E7 44-93 – biochemical, small-molecule microarray, residues 44-93, 635 nm fluorescence, primary screen (AID 1108).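 Note: E7 fragment applied at 1 µg/mL in TBST for 1 h at 4 C; score combines spot fluorescence with its signal to noise ratio.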 Particulars: fluorescence 635 nm, higher = more signal.
The nature of assay [2]: hepatitis C replication reporter changes, two-sided – Huh7 cells, luciferase reporter, HCV replication inhibitor project, primary screen (AID 1109).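 Note: huh7 hepatoma cells harbouring a luciferase neomycin HCV replicon reporter; luciferase luminescence as measure of HCV replicon replication; test concentration not given here.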 Conditions: Huh7 HCV replicon luciferase reporter, 48 h; higher = more signal.
Assay [3] addresses Left-right determination factor 2 (Homo sapiens) (UniProt O00292). Description: small molecules binding LEFTY2 protein – biochemical, small-molecule microarray, 635 nm fluorescence scan, primary screen (AID 1110). Particulars: higher = more signal.
Assay [4] concerns the target Calmodulin-1 (Homo sapiens) (UniProt P0DP23). Description: small molecules binding calmodulin-1 with EGTA – biochemical, small-molecule microarray, Cy5-labelled CALM1, profiling panel (AID 1111).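 Note: labelled calmodulin applied in Tris saline Tween buffer holding calcium plus EGTA and DTT.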 Particulars: Cy5-CALM1 binding fluorescence, higher = more signal.
Assay [5] shares this target. Description: small molecules binding Ca-loaded calmodulin-1 – biochemical, small-molecule microarray, Cy5-labelled CALM1, plus calcium, artefact control for SMM control-protein annotation, profiling panel (AID 1112).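 Note: score merges spot fluorescence with signal to noise from triplicate slides.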 Conditions: Cy5-CALM1 binding fluorescence, higher = more signal.
Assay [6] can be described thus: probe aWnt5a binding to arrayed compounds – biochemical, biotinylated probe, 635/667 nm fluorescence, primary screen (AID 1113).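 Note: score merges 667 nm fluorescence intensity with signal-to-noise per printed feature.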 Particulars: small-molecule microarray, higher = more signal.
Assay [7] can be described thus: probe aShh binding to arrayed compounds – biochemical, biotinylated probe, 635/667 nm fluorescence, primary screen (AID 1114).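 Note: probe is biotin-labelled aShh protein from a stem cell growth factor screen; measures binding of labelled protein to compounds printed on the slide; score merges feature fluorescence at 667 nm with signal-to-noise.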 Conditions: small-molecule microarray, higher = more signal.
Assay [8] is described as follows: probe aNog binding to arrayed compounds – biochemical, biotinylated probe, 635/667 nm fluorescence, primary screen (AID 1115).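 Note: probe is biotinylated aNog protein used at 0.15 µg/mL for 1 h at 4 C; z-score combines 667 nm fluorescence of each spot with its signal to noise.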 Particulars: small-molecule microarray, higher = more signal.
Assay [9] addresses Torsin-1A-interacting protein 1 (Homo sapiens) (UniProt Q5JTV8). Description: compound microarray binding of lysate hLAP1 – cell lysate, small-molecule microarray, COS7 lysate, 635/667 nm fluorescence, primary screen (AID 1116). Conditions: 635 nm fluorescence, higher = more signal.
Assay [10] concerns the target Alpha-bungarotoxin (Bungarus multicinctus) (UniProt P60615). Nature of the assay: compounds binding labelled alpha-BTX control protein – biochemical, small-molecule microarray, Alexa647 label, 635/667 nm fluorescence, artefact control for SMM control protein annotation, profiling panel (AID 1117). Particulars: alpha-BTX-A647 binding fluorescence, higher = more signal.

The next assay deals with Albumin (Bos taurus) (UniProt P02769). Description: compounds binding labelled BSA control protein – biochemical, small-molecule microarray, Alexa647 label, 635/667 nm fluorescence, artefact control for SMM control protein annotation, profiling panel (AID 1118).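 Note: score merges 667 nm emission intensity and signal-to-noise per printed compound spot.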 Particulars: BSA-A647 binding, fluorescence 635 nm, higher = more signal.
Chain of Albumin (Bos taurus) (P02769 whole entry, looked up): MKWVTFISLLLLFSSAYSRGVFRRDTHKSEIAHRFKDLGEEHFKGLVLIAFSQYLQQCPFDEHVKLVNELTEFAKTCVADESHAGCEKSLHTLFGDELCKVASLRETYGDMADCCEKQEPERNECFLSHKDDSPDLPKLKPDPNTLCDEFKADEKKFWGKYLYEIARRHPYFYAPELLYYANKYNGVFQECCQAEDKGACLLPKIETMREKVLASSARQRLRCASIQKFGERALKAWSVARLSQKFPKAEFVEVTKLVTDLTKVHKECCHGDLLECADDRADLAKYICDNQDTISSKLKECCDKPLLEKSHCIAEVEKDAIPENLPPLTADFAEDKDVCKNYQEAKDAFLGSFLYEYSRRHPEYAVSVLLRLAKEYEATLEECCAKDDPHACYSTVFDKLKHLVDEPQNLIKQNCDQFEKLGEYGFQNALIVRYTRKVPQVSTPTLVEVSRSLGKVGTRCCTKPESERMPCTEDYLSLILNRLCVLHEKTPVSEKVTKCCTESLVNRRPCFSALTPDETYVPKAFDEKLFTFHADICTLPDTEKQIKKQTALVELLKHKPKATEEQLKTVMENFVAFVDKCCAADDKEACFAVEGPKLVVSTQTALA
Assay [11] in a line: probe aXIP binding to arrayed compounds – biochemical, NeuroSMM set, 635/667 nm fluorescence, primary screen (AID 1119).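 Note: probe is the protein aXip251-270 applied at 1 µg/mL to compound-printed slides; binding of probe to printed compounds measured as 667 nm fluorescence plus signal to noise.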 Particulars: small-molecule microarray, higher = more signal, called active from +8 up or from −8 down.
Assay [12] in a line: probe aNOTCH3 binding on compound microarray – biochemical, small-molecule microarray, 635/667 nm fluorescence, primary screen (AID 1120).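 Note: probe is a biotin-tagged antibody raised against NOTCH3 rather than NOTCH3 protein; score merges spot fluorescence near 667 nm with spot signal to noise.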 Conditions: higher = more signal.
A short description of assay [13]: probe aNOTCH2 binding on compound microarray – biochemical, small-molecule microarray, 635/667 nm fluorescence, primary screen (AID 1121).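 Note: score merges feature fluorescence read at 667 nm with its signal to noise.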 Conditions: higher = more signal.
Assay [14] deals with Carbonic anhydrase 2 (Homo sapiens) (UniProt P00918). Description: compounds binding carbonic anhydrase 2 – biochemical, small-molecule microarray, Alexa647-labelled CAII, profiling panel (AID 1122). Conditions: CAII-A647 binding fluorescence, higher = more signal.
The nature of assay [15]: COS7 lysate on small-molecule microarray, probe aHis, 635 nm (AID 1123).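 Note: z-score combines 667nm fluorescence intensity with signal-to-noise per printed compound spot.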 Particulars: COS7 cell lysate, fluorescence, higher = more signal.
Assay [16] can be described thus: probe aLAP1 signal on lysate-treated microarray – cell lysate, small-molecule microarray, COS7 lysate, primary screen (AID 1124).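 Note: lysate comes from COS7 cells expressing LAP1 and is applied at 0.3 µg/mL; score merges spot fluorescence near 667 nm with signal-to-noise over triplicate slides.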 Particulars: probe aLAP1, fluorescence, higher = more signal.
In the next assay the test system is Sam68 (KHDRBS1). Nature of the assay: compounds binding KHDRBS1 protein – biochemical, small-molecule microarray, 635 nm fluorescence, primary screen (AID 1125).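 Note: score merges 667 nm channel intensity with signal to noise over triplicate slides.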 Particulars: higher = more signal.
For assay [17], the system named is Chordin-like protein 2 (CHRDL2). Description: compounds binding chordin-like 2 – biochemical, small-molecule microarray, 635 nm fluorescence, primary screen (AID 1126).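 Note: printed compound slides probed with Chrdl2 protein at 4 µg/mL for 1 h at 4 C; score merges 667 nm emission intensity with signal to noise over three replicate slides.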 Particulars: fluorescence 635 nm, higher = more signal.
For assay [18], the target named is Concanavalin-A (Canavalia ensiformis) (UniProt P02866). Nature of the assay: compounds binding concanavalin A lectin – biochemical, small-molecule microarray, Alexa647 label, 635 nm, artefact control for SMM control protein annotation, primary screen (AID 1127).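 Note: z combines 667 nm emission intensity with signal-to-noise across three replicate slides.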 Conditions: ConA-A647 binding fluorescence, higher = more signal.
Chain of Concanavalin-A (Canavalia ensiformis) (P02866 whole entry, looked up): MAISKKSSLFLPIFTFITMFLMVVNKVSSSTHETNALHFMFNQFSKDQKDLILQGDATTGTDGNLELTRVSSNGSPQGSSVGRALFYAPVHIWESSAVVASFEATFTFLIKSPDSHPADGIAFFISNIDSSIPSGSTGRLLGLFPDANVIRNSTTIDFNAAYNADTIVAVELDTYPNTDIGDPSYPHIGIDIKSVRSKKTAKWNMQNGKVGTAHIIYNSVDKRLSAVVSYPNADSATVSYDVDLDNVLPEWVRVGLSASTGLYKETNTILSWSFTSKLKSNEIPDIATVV

Chain of Torsin-1A-interacting protein 1 (Homo sapiens) (Q5JTV8 whole entry, looked up): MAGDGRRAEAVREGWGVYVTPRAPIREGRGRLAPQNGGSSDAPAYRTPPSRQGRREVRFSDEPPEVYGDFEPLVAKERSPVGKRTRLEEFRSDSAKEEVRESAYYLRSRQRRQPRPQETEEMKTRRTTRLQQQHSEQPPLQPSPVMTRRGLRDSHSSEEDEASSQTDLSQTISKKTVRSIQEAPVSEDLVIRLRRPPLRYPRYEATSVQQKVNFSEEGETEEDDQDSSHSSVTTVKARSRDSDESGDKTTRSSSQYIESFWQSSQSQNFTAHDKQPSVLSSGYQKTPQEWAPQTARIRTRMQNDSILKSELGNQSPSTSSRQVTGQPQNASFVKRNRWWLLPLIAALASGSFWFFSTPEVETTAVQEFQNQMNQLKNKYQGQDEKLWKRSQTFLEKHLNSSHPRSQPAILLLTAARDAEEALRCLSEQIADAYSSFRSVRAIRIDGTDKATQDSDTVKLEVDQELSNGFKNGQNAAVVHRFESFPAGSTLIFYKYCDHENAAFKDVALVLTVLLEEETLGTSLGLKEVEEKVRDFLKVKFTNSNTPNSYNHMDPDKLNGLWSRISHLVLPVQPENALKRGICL
Chain of Left-right determination factor 2 (Homo sapiens) (O00292 whole entry, looked up): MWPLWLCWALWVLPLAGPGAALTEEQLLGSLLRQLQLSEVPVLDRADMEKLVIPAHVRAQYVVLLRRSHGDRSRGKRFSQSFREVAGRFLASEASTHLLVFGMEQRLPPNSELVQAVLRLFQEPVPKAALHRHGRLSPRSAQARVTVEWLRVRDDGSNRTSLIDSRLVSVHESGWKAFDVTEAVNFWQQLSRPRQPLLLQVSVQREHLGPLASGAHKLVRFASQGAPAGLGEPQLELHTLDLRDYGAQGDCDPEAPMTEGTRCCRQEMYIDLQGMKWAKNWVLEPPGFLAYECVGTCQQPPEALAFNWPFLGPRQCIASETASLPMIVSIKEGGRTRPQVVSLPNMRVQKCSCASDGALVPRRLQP
Chain of Alpha-bungarotoxin (Bungarus multicinctus) (P60615 whole entry, looked up): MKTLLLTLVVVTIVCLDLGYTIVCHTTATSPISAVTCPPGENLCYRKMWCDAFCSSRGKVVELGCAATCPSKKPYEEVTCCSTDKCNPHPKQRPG

With `CC(C)C[C@H]1NC(=O)[C@@]23C(=O)N[C@@H](Cc4ccccc4)C2[C@H](C)[C@@]2(C)O[C@H]2C3/C=C/C/C=C\CNC(=O)[C@H](Cc2ccccc2)NC1=O` (stereo not given in full), the composite z-score in assay [1] was 1.06; in [3], 0.452; in [4] it was -0.434; in [5] it was -0.578; in assay [6] it was -0.0735; in [7], -0.0553. For the same molecule, the composite z-score was -0.194 in assay [8]; -0.225 in assay [9]; -0.0973 in [10]; -0.188 with Albumin (Bos taurus); -0.0377 in assay [12]; -0.115 in [13]. Also, the composite z-score in assay [14] was 0.254; in assay [15] it was 0.19; in assay [16], -0.108; in the assay on Sam68 (KHDRBS1), 0.791; in assay [17] it was 0.696; in assay [18] it was 0.205. Also, in assay [2], the z-score was -1.32. In [11], the composite Z-score is -0.311 (inactive).

Regarding `CCOC(=O)[C@H]1C/C=C/C[C@H](C(=O)OCC)C(=O)O[C@H]2[C@@H](OC)O[C@H](CO)[C@@H](OC(=O)Nc3ccc(C#N)cc3)[C@@H]2OC1=O`, the composite z-score in [1] is -0.324; in assay [3], -0.0147; in assay [4], 0.917; in assay [5], 0.148; in [6], -0.124; in [7], 0.0062. Also, the composite z-score was -0.113 in [8]; 1.63 in [9]; -0.253 in assay [10]; 0.842 in the assay with Albumin (Bos taurus); -0.307 in [12]; -0.159 in [13]. Besides, the composite z-score was 0.607 in assay [14]; 0.823 in assay [15]; 0.603 in assay [16]; 0.171 in the assay with Sam68 (KHDRBS1); -0.619 in assay [17]; -0.175 in [18]. The molecule also returned a z-score in assay [2] of -3.6. The composite Z-score in assay [11] is 0.941 (inactive).

Take `COc1ccc(CCN2C(=O)[C@@]3(c4ccc([N+](=O)[O-])cc4)CC(=O)N(C4CCCCC4)[C@@H]3c3ccc(CO)cc32)cc1`: the composite z-score was 0.106 in assay [1]; 0.636 in [3]; -0.574 in assay [4]; -0.747 in assay [5]; 0.0495 in [6]; -0.229 in [7]. The composite z-score in assay [8] was -0.33; in [9], 0.341; in [10], -0.167; in the assay with Albumin (Bos taurus), -1.26; in assay [12], -0.0598; in assay [13], -0.101. The composite z-score in [14] was 0.257; in assay [15], 0.622; in assay [16] it was 0.347; in the assay with Sam68 (KHDRBS1) it was 0.38; in assay [17] it was 0.693; in assay [18], 0.587. The molecule further registered a z-score in assay [2] of 0.431. Moreover, in assay [11], the composite Z-score was 0.469 (inactive).

As for `COc1ccc([C@H]2C[C@H]3C(Br)=C[C@@H]2C(=O)[C@]32CO2)cc1`, the composite z-score is -0.693 in assay [1]; 0.446 in assay [3]; -0.0833 in assay [4]; -0.798 in assay [5]; 0.0136 in assay [6]; -0.138 in assay [7]. The composite z-score is -0.158 in [8]; 0.252 in [9]; 0.29 in assay [10]; -1.13 with Albumin (Bos taurus); -0.176 in [12]; -0.075 in [13]. Besides, the composite z-score in assay [14] was -0.539; in assay [15] it was -0.442; in assay [16] it was -0.0737; with Sam68 (KHDRBS1), -0.99; in assay [17] it was 0.736; in assay [18], 0.125. Also, in assay [2], the z-score is -2.46. Moreover, the composite Z-score in assay [11] is -0.624 (inactive).

Consider `CCCCN1CC=CC23O[C@@H]4C=CCOC(=O)[C@@H]4[C@H]2C(=O)N(CCCCCO)[C@@H]3C1=O` (stereo not given in full), for which the composite z-score was -0.524 in [1]; -1.53 in assay [3]; -0.615 in [4]; -0.363 in assay [5]; -0.124 in [6]; 0.627 in assay [7]. Besides, the composite z-score in [8] was 0.151; in [9] it was 1.95; in assay [10], -1.47; with Albumin (Bos taurus), 0.914; in assay [12], -0.199; in [13], -0.0422. In addition, the composite z-score in [14] was 0.858; in assay [15] it was 1.8; in [16] it was 1.3; with Sam68 (KHDRBS1), -0.445; in assay [17], -0.769; in assay [18], -1.08. This molecule also returned a z-score in assay [2] of 0.536. Further, the composite Z-score in assay [11] is 0.102 (inactive).

As to `CCCN1C(=O)[C@]2(CCS(=O)(=O)c3ccccc3)N=C(c3ccc(OCCCO)cc3)O[C@@H]2c2ccccc21`, the composite z-score in assay [1] is 1.42; in assay [3] it was 0.16; in assay [4], 3.15; in [5], -0.0613; in [6], -0.0643; in assay [7], 0.0893. In addition, the composite z-score in assay [8] was -0.153; in assay [9], 1.74; in [10], 1.14; with Albumin (Bos taurus), 0.414; in [12], -0.0328; in assay [13] it was -0.0995. Further, the composite z-score in assay [14] was 0.276; in assay [15], 1.15; in [16] it was -0.031; with Sam68 (KHDRBS1) it was 1.29; in assay [17], 0.359; in assay [18], 0.414. This molecule displayed a z-score in assay [2] of -2.49. For the same molecule, in [11], the composite Z-score is -0.0745 (inactive).
